Screening data: PubChem, National Center for Advancing Translational Sciences (NCATS)
DT40 TDP1 no CPT: qHTS for Inhibitors of human tyrosyl-DNA phosphodiesterase 1 (TDP1): qHTS in cells in absence of CPT | DT40 Tdp1-/- hTDP1 cells, no CPT, ATP luminescence, 48 h | Potency, µM (doses to about 46.2 µM), for inactives: at the top dose activity change, negative = growth inhibition, most hits filed as inhibitors | 15% of 420,000 active; also: potency is read from the fitted curve at half-maximal effect; nearly all actives have a fitted effect of over 55% in size
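Readout: luminescence from CellTiter-Glo after 30 min in the dark at RT. Cells: DT40 Tdp1-/- with stable hTDP1, 400/well. Exposure: compounds alone, ≥48 hr, 37 °C.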
TDP1 cell CPT: qHTS for Inhibitors of human tyrosyl-DNA phosphodiesterase 1 (TDP1): qHTS in cells in presence of CPT | 12% of 420,000 active | AID 686979, 2013 | Potency, µM (top dose mostly 46.2 µM), inactives show top-dose activity change, negative = growth inhibition, usual class: inhibitors | chicken DT40 Tdp1-/-;hTDP1 cells + 20 nM CPT, ATP luminescence, 48 h; also: potency is read from the fitted curve at half-maximal effect; nearly all actives have a fitted effect of over 55% in size
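Cell growth measured by CellTiter-Glo luminescence after a minimum 48 h, 37 C compound exposure with 20 nM CPT in Tdp1-knockout DT40 cells stably expressing hTDP1, seeded 400/well; qHTS titration format.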
HT1080-NT tox: qHTS for induction of synthetic lethality in tumor cells producing 2HG: qHTS for the HT-1080-NT fibrosarcoma cell line; HT-1080-NT fibrosarcoma viability, CellTiter-Glo ATP luminescence, 48 h; Potency, µM (highest dose often 46.1 µM), for the others: at the highest dose activity, negative = less viability, actives largely listed as cytotoxic; 1.6% of 360,000 active;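 also: NT is the 2HG producing partner of a matched IDH1 knockdown line; potency is read from the fitted curve at half-maximal effect; 0% = DMSO-treated cells and -100% = media-only wells without cells; nearly all actives have a fitted effect of over 55% in size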
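Toxicity toward the 2HG-producing NT line was scored as %Activity, normalised to DMSO and no-cell wells, from CellTiter-Glo luminescence after 48 hours' treatment.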
HT1080 IDH1KD tx: qHTS for induction of synthetic lethality in tumor cells producing 2HG: qHTS for the HT-1080-IDH1KD cell line; HT-1080 IDH1 knockdown viability, ATP luminescence, 48 h; Potency, µM (highest dose often 46.1 µM), for inactives: at the top dose activity, negative = toxicity, most hits filed as cytotoxic; 2% of 360,000 active;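 also: potency is read from the fitted curve at half-maximal effect; 0% = DMSO wells and -100% = cell-free medium wells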
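CellTiter-Glo luminescence after 48 h compound exposure at 37 degrees C of IDH1-knockdown HT-1080 cells in 5% FBS RPMI. %Activity scaled between DMSO wells and cell-free media wells, with curves fitted and assigned curve classes.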
IL1B secr inh: qHTS for Inhibitors of Inflammasome Signaling: IL-1-beta AlphaLISA Primary Screen; AID 743279, 2014; activity change, % at 57.5 µM; THP-1 LPS/ATP IL-1B secretion, AlphaLISA, 16 h; stronger effect = lower value; 4.7% of 360,000 active; in the data active = activity change below about -50%; inconclusive = mostly about -30% to -49%
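THP-1 cells pretreated 1 hr with compounds (up to 57.5 uM final), then stimulated with LPS (250 ng/mL final) plus ATP (1.25 mM final); secreted IL-1B measured by AlphaLISA after 16 hr, decreased signal indicating inhibition.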
The depositor's hits bear a star; ! = not active in a repeat; [ ] = another dose, or the depositor's remark. An excerpt weighted towards active compounds, which were near 19% of everything screened. Unless noted, calls follow the shape of the dose curve; as a rule, active = well fitted curve in the direction sought with a large enough effect; inconclusive = small, poorly fitted or top-dose-only effect, or another doubt; inactive = no such curve, though single readings can be large; an effect the other way counts as inactive or inconclusive. Unless noted, % is scaled to controls: 0 for no effect and ±100 for the full control effect.

For CCOC(=O)c1c(C)[nH]c(C)c1S(=O)(=O)NCC(=O)N1CCN(c2ccccc2OC)CC1 the results were DT40 TDP1 no CPT -19% and TDP1 cell CPT inconclusive.
For COc1ccc(NC(=O)C2Cc3c(-c4cccc(C(C)=O)c4)ccnc3O2)cn1 (configuration not stated) the results were DT40 TDP1 no CPT 2.9µM*, TDP1 cell CPT 2.6µM*, HT1080-NT tox inconclusive, HT1080 IDH1KD tx 3.3µM* and IL1B secr inh 59.
For COc1ccccc1CN1C[C@@H]2C[C@@H](c3ccccc3C)N3CCC[C@@]23C1=O the results were DT40 TDP1 no CPT 29µM*, TDP1 cell CPT inconclusive, HT1080-NT tox -4%, HT1080 IDH1KD tx -9% and IL1B secr inh -19.
`COc1ccc(-c2cc(=O)n(CCC#N)[nH]2)cc1` gave DT40 TDP1 no CPT 23µM*, TDP1 cell CPT inconclusive, HT1080-NT tox -10%, HT1080 IDH1KD tx -13% and IL1B secr inh 6.
CCCCCCc1cc2cc(S(=O)(=O)c3ccc(F)cc3)c(=O)oc2cc1O was read as DT40 TDP1 no CPT inconclusive, TDP1 cell CPT 21µM*, HT1080-NT tox inconclusive, HT1080 IDH1KD tx inconclusive and IL1B secr inh -1.
Screening Cc1cc(-c2cn3ccccc3n2)c(C)n1-c1ccccc1 returned DT40 TDP1 no CPT 16µM*, TDP1 cell CPT inconclusive, HT1080-NT tox inconclusive, HT1080 IDH1KD tx inconclusive and IL1B secr inh -11.
For O=C(NCCC1CCCCN1S(=O)(=O)c1cccs1)C(=O)Nc1ccccc1F (configuration not stated) the results were DT40 TDP1 no CPT 23µM*, TDP1 cell CPT inconclusive, HT1080-NT tox 5%, HT1080 IDH1KD tx 6% and IL1B secr inh 4.
For CC1(C)Cc2cccc(OCC(=O)N3CCN(S(=O)(=O)c4ccccc4)CC3)c2O1 the results were DT40 TDP1 no CPT inconclusive, TDP1 cell CPT inconclusive, HT1080-NT tox -2%, HT1080 IDH1KD tx -1% and IL1B secr inh -5.
Screening CCOc1ccc(NC(=O)CSc2nc3cc(C(=O)NCC4CCCO4)ccc3c(=O)n2CC2CCCO2)cc1 (configuration not stated) returned DT40 TDP1 no CPT inconclusive, TDP1 cell CPT inconclusive, HT1080-NT tox 0%, HT1080 IDH1KD tx 9% and IL1B secr inh -10.
Screening CCOc1ccc(S(=O)(=O)N2CCC(C(=O)N3CCc4ccccc4C3)CC2)cc1 returned DT40 TDP1 no CPT 15µM*, TDP1 cell CPT inconclusive, HT1080-NT tox 10%, HT1080 IDH1KD tx 8% and IL1B secr inh -19.
Screening O=C(c1ccc2snnc2c1)N1CCOCC1 returned DT40 TDP1 no CPT -10%, TDP1 cell CPT -17%, HT1080-NT tox 8%, HT1080 IDH1KD tx -3% and IL1B secr inh 13.
COc1ccc(NC(=O)CN(C)S(=O)(=O)c2ccc3c(c2)CCC(=O)N3)c(OC)c1 was read as DT40 TDP1 no CPT -23%, TDP1 cell CPT 0%, HT1080-NT tox 0%, HT1080 IDH1KD tx 7% and IL1B secr inh -11.
`COC(=O)c1ccc(OCC(=O)NCCC2=CCCCC2)c(OC)c1` gave DT40 TDP1 no CPT 23µM*, TDP1 cell CPT inconclusive, HT1080-NT tox -6%, HT1080 IDH1KD tx 9% and IL1B secr inh -27.
Screening CCc1ccccc1NC(=O)NNS(=O)(=O)c1cc(C)ccc1C returned DT40 TDP1 no CPT 2%, TDP1 cell CPT -1%, HT1080-NT tox 4%, HT1080 IDH1KD tx 6% and IL1B secr inh 3.
`O=c1[nH]c(=S)[nH]c2c1[C@H](CCc1cccc(Cl)c1)O[C@H](C1CCCC1)C2` gave DT40 TDP1 no CPT inconclusive, TDP1 cell CPT -13%, HT1080-NT tox inconclusive, HT1080 IDH1KD tx inconclusive and IL1B secr inh 56.
For Cc1ccc(OCC(O)CNC2CCCC2)c(C)c1 (configuration not stated) the results were DT40 TDP1 no CPT inconclusive, TDP1 cell CPT -27%, HT1080-NT tox -17%, HT1080 IDH1KD tx -16% and IL1B secr inh -8.
`Cc1ccc(N2CCn3c2nc2c3c(=O)n(Cc3cccc(Cl)c3)c(=O)n2C)cc1C` gave DT40 TDP1 no CPT -21% and TDP1 cell CPT inconclusive.
